Test results from PubChem BioAssay (NCI).
This is part of a sample that, as a whole, favours compounds with a hit. Of some 79,000 tested, about 15% had one in any assay. Activity calls are given as the source filed them. Cut-off read from the data, not from the text of the source: active = growth inhibition above about 70%; inactive = the rest.

Columns and labels:
[1] = NCI Yeast Anticancer Drug Screen. Data for the rad14 strain (AID 159);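 note: 0% = growth of vehicle-treated control cultures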; details: S. cerevisiae rad14 strain growth inhibition, active compounds read high
Outline: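 Screen for anticancer potential: a yeast strain altered in DNA damage repair is grown with compound, and reduced growth is quantified against vehicle controls.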

[2] = NCI Yeast Anticancer Drug Screen. Data for the sgs1 mgt1 strain (AID 161);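 note: 0% = growth of cultures given vehicle only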; details: S. cerevisiae sgs1 mgt1 strain, active compounds read high
Outline: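 Compounds are added to genetically altered yeast, and growth is compared with cultures given vehicle alone to give percent inhibition.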

[3] = NCI Yeast Anticancer Drug Screen. Data for the CLN2oe strain (AID 163);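 note: 0% = growth of vehicle-only control cultures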; details: S. cerevisiae CLN2oe strain, active compounds read high
Outline: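 Compound-treated yeast; growth vs vehicle ctrl = % inhibition. Genetically altered strain (cell-cycle control).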

[4] = NCI Yeast Anticancer Drug Screen. Data for the cln2 rad14 strain (AID 165);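 note: 0% = growth equal to vehicle treated cultures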; details: S. cerevisiae cln2 rad14 strain, active compounds read high
Outline: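 Growth inhibition, relative to vehicle-treated controls, is the read-out. The test organism is a yeast strain with defined genetic alterations, cln2 rad14.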

[5] = NCI Yeast Anticancer Drug Screen. Data for the bub3 strain (AID 167); details: S. cerevisiae bub3 mutant strain, active compounds read high
Outline: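 Screening used yeast with an engineered genetic alteration affecting cell cycle control. Compound-exposed cultures were compared with vehicle cultures, and reduced growth was taken as inhibition.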

[6] = NCI Yeast Anticancer Drug Screen. Data for the wt2 strain (AID 169);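 note: 0% = growth of vehicle-treated yeast cultures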; details: S. cerevisiae wt2 strain growth inhibition, active compounds read high
Outline: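 Compound exposure of yeast; growth compared with vehicle controls; inhibition reported.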

[7] = NCI Yeast Anticancer Drug Screen. Data for the mlh1 strain (AID 171);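 note: 0% = growth of vehicle-treated control cultures of the same strain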; details: S. cerevisiae mlh1 strain growth inhibition, active compounds read high
Outline: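 Compounds are applied to a genetically altered yeast strain, and its growth is compared with that of vehicle-treated cultures to give percent inhibition.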

[8] = NCI Yeast Anticancer Drug Screen. Data for the mlh1 rad18 strain (AID 175); details: S. cerevisiae mlh1 rad18 strain growth inhibition, active compounds read high
Outline: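 Cells of a genetically altered yeast strain, deficient in DNA damage repair, were treated with compound. Their growth was then compared with that of vehicle-treated cultures to give inhibition.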

[9] = NCI Yeast Anticancer Drug Screen. Data for the rad18 strain (AID 177); details: S. cerevisiae rad18 mutant growth inhibition, active compounds read high
Outline: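 Compounds are applied to a repair-deficient yeast strain, and growth is compared with that of vehicle-treated cultures to give percent inhibition.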

[10] = at 5.0 µM (retest, dose inferred, filed as 0.5)
[11] = at 50.0 µM (retest, dose inferred, filed as 5.0)

Measured: growth inhibition

Cc1cccc[n+]1C1CCc2c(ccc3ccccc23)C1=O (centres undefined)
inactive: [1]; at 33.0 µM 12% | [1]; at 100.0 µM 61% | [2]; [10] 3% | [2]; [11] 55% | [3]; at 1.2 µM -6% | [3]; at 3.7 µM -3% | [3]; at 11.0 µM -5% | [3]; at 33.0 µM -1% | [3]; at 100.0 µM 48% | [4]; [10] 0% | [4]; [11] 26% | [4]; at 50.0 µM 26.6% | [5]; at 1.2 µM -2% | [5]; at 3.7 µM 0% | [5]; [10] -4% | [5]; at 11.0 µM 3% | [5]; at 33.0 µM 18% | [6]; at 1.2 µM -6% | [6]; at 3.7 µM -8% | [6]; at 11.0 µM -11% | [6]; at 33.0 µM -9% | [6]; at 100.0 µM 65% | [7]; at 1.2 µM 2% | [7]; at 3.7 µM 1% | [7]; at 11.0 µM 2% | [7]; at 33.0 µM 10% | [7]; at 100.0 µM 68% | [8]; [10] 2% | [9]; at 1.2 µM 2% | [9]; at 3.7 µM 3% | [9]; at 11.0 µM 2% | [9]; at 33.0 µM 6%
active: [2]; at 50.0 µM 93.3% | [5]; [11] 70% | [5]; at 50.0 µM 98.2% | [5]; at 100.0 µM 72% | [8]; [11] 73% | [8]; at 50.0 µM 89.7% | [9]; at 100.0 µM 79%
